Source: PubChem BioAssay (NCATS)
Results filed as inconclusive are left out. This is one part of the list. The source made the active and inactive calls. Unless noted, calls come from the whole dose curve; as a rule, active = well fitted curve in the direction sought with a large enough effect; inconclusive = small, poorly fitted or top-dose-only effect, or another doubt; inactive = no such curve, though single readings can be large; an effect the other way counts as inactive or inconclusive.

How the values were obtained:
[1] = qHTS Assay for Inhibitors of Fructose-1,6-bisphosphate Aldolase from Giardia Lamblia: Coupling assay counterscreen confirmation (AID 2795); note: % is set by controls: 0 for no effect and ±100 for the full control effect; nearly all actives have a fitted effect of over 55% in size
Summary of the method: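 Primary-screen hits were tested against the coupling system alone (GAPDH-based, glyceraldehyde-3-phosphate), without aldolase. Compounds at up to 57.5 uM final were preincubated 10 min at RT with coupling enzymes, then substrate/detection mix (AmpLite Red) was added for 20 min at RT; fluorescence read at 525/598 nm.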

[2] = target: Fructose-bisphosphate aldolase (Giardia intestinalis (strain ATCC 50803 / WB clone C6)) (UniProt A8B2U2); test: qHTS Assay for Inhibitors of Fructose-1,6-bisphosphate Aldolase from Giardia Lamblia: Primary screen confirmation (AID 2787);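 note: aldolase product measured through coupled diaphorase step turning resazurin into fluorescent resorufin; % is set by controls: 0 for no effect and ±100 for the full control effect; nearly all actives have a fitted effect of over 45% in size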
Sequence of Fructose-bisphosphate aldolase (Giardia intestinalis (strain ATCC 50803 / WB clone C6)) (A8B2U2 whole entry, looked up): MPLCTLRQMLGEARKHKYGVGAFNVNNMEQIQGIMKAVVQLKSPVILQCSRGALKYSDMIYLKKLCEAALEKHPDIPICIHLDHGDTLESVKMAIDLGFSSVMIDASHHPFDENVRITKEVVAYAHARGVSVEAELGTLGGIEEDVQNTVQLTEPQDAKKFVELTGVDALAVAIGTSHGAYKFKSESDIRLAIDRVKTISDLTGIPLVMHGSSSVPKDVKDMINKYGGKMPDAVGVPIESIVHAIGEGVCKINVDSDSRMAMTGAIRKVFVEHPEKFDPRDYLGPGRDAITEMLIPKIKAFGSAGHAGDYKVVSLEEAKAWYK
Summary of the method: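 Confirmation of primary hits by qHTS up to 57.5 uM final compound. Enzyme at 40 nM with 30 uM ZnCl2, 10 min RT pre-incubation, then substrate/coupling/resorufin-forming detection mix for 20 min before fluorescence read at 525/598 nm.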

[3] = target: Lysosomal acid glucosylceramidase (Homo sapiens) (UniProt P04062); test: Glucocerebrosidase-p2 (AID 348; in the data active = potency below about 10 µM; note: potency is the fitted concentration of half-maximal effect); conditions: purified GBA, blue fluorogenic substrate, 40 min
Sequence of Lysosomal acid glucosylceramidase (Homo sapiens) (P04062 whole entry, looked up): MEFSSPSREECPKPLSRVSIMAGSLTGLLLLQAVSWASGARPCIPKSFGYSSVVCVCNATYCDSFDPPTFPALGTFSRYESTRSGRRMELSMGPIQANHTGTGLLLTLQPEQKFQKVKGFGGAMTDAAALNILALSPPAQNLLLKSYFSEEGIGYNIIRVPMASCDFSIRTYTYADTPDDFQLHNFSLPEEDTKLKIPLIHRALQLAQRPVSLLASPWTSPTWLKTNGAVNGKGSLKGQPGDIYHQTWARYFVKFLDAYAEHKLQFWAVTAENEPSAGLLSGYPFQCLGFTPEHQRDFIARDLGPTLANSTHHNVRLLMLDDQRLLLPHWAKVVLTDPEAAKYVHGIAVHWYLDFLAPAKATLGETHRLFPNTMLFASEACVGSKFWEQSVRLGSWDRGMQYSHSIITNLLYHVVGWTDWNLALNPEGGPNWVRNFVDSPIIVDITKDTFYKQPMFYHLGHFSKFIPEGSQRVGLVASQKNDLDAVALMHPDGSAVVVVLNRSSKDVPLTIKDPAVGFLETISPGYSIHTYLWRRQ
Summary of the method: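 Compounds titrated from 0.6 nM upwards against 0.2 nM enzyme in pH 5.9 citric acid/KH2PO4, taurocholate, tween-20; blue fluorogenic substrate 80 uM, 40 min room temperature, stopped and read Ex 365/Em 440 for AC50.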

[4] = AP1 Signaling Pathway (AID 357; active = well fitted curve in either direction with a large enough effect, not every such curve was filed as active; note: % is set by controls: 0 for no effect and ±100 for the full control effect); conditions: ME-180 AP-1-bla reporter, EGF-induced, beta-lactamase ratio, 5 h; at 7.69 µM (top of the series) unless noted
Summary of the method: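 ME-180 cells with beta-lactamase reporter under AP-1 response element, stimulated with EC50 EGF; compounds tested in titration series, 5 h at 37 °C. CCF4 substrate added 2.5 h at room temperature; 460/530 nm emission ratio gave %activity and AC50.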

[5] = target: Cytochrome P450 1A2 (Homo sapiens) (UniProt P05177); test: p450-cyp1a2 (AID 410; calls by dose curve;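 note: -100% = full effect of reference inhibitor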)
Sequence of Cytochrome P450 1A2 (Homo sapiens) (P05177 whole entry, looked up): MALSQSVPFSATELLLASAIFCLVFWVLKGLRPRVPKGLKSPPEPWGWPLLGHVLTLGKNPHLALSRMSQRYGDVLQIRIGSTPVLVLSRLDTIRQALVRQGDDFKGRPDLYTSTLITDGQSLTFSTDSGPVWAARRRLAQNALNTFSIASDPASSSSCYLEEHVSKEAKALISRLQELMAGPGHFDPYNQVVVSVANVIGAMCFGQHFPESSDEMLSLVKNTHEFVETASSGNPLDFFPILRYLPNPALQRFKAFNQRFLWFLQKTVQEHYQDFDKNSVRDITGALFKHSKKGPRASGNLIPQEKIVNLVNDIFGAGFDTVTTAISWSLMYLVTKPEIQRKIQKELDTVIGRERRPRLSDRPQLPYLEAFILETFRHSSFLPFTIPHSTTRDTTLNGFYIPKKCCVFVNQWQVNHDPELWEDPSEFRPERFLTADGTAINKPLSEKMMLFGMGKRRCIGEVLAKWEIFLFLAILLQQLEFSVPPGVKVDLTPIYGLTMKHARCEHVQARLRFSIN
Summary of the method: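 20nM CYP1A2 with 100uM Luciferin-ME (at Km) in 100mM KPO4; compound preincubated 10 min, NADPH regeneration added, 60 min at room temperature. Luciferin quantified by luminescence after detection reagent; normalized to 57 uM furafylline.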

[6] = NFAT Signaling Pathway (AID 444; active = well fitted curve in either direction with a large enough effect, not every such curve was filed as active;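 note: carbachol stimulus at about its EC50 of 1 µM final; % is set by controls: 0 for no effect and ±100 for the full control effect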); conditions: Jurkat NFAT-bla M1, carbachol, beta-lactamase ratio, 5 h; at 7.69 µM (top of the series) unless noted
Summary of the method: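 Jurkat cells with NFAT-driven β-lactamase reporter and co-expressed M1 receptor, stimulated with carbachol (final 1 uM, ~EC50), compound titration, 5 h at 37 °C. CCF4 loaded 1 h at RT; 460/530 nm ratio gave %activity and AC50.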

[7] = Stat Signaling Pathway (AID 446; active = well fitted curve in either direction with a large enough effect, not every such curve was filed as active;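 note: ME-180 cervical cancer cells given 40 pM IL-6 alongside compound; SIE-controlled beta-lactamase reporter measured as 460/530 nm FRET emission ratio; % is set by controls: 0 for no effect and ±100 for the full control effect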); conditions: ME-180 SIE beta-lactamase reporter, IL-6 stimulated, 5 h; at 7.69 µM (top of the series) unless noted
Summary of the method: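 ME-180 SIE-bla cells; overnight plating; cpd + IL-6 40 pM, 5 h, 37 C; LiveBLAzer 2.5 h RT; 460/530 nm emission ratio. Normalized to 300 pM IL-6 and 125 nM JAK inhibitor controls.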

[8] = target: Glucocorticoid receptor (Homo sapiens) (UniProt P04150); test: GR-GFP Redistribution (AID 450;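 active = compounds whose dose series gives a full or clear partial fitted curve of increased nuclear translocation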; note: potency is the fitted concentration of half-maximal effect); conditions: U2OS GR-GFP nuclear translocation, laser cytometry, 2 h
Sequence of Glucocorticoid receptor (Homo sapiens) (P04150 whole entry, looked up, the tested form may be a part): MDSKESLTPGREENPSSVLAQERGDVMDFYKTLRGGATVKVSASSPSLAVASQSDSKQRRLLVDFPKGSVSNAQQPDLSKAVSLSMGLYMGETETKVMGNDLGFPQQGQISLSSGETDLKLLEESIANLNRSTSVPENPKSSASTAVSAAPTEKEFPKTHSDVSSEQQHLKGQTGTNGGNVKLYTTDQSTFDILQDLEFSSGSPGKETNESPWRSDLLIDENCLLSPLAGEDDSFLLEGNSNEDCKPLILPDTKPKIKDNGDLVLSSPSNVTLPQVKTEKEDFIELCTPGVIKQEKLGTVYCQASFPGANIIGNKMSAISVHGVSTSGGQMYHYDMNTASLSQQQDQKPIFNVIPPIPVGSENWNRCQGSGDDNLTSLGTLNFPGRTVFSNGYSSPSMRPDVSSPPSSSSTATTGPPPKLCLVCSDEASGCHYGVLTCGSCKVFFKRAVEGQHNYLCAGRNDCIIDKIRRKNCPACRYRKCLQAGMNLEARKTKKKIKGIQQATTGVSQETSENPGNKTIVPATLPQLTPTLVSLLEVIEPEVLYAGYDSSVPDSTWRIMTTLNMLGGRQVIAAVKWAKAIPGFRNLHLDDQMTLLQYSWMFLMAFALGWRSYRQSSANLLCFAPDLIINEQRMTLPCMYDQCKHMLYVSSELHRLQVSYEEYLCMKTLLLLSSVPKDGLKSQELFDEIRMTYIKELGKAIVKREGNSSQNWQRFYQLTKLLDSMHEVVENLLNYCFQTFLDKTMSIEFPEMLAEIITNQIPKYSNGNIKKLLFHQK

[9] = target: Glucocorticoid receptor (Homo sapiens) (UniProt P04150); test: GR-EFC Redistribution (AID 451; calls by dose curve; note: potency is the fitted concentration of half-maximal effect); conditions: CHO-K1 GR-EFC translocation, beta-gal luminescence, 2 h
Summary of the method: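 CHO-K1 cells expressing nuclear EA and GR-ED fragments of b-gal; compounds titrated up to 46 uM final, 2 h at 37 C. GR nuclear translocation read as complemented b-gal luminescence after 1 h RT detection.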

[10] = target: Mitogen-activated protein kinase 10 (Mus musculus) (UniProt Q61831); test: JNK3 AlphaScreen Assay (AID 530; active = well fitted curve in either direction with a large enough effect, not every such curve was filed as active;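 note: kinase came from lysate of stimulated human HepG2 cells; signal reports phosphorylation of biotinylated GST-cJun 1-79 at Ser73 with 10 µM ATP; % is set by controls: 0 for no effect and ±100 for the full control effect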)
Summary of the method: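 Pre-activated (IL-1β/TNFα) JNK3 in HepG2 lysates phosphorylates biotin-GST-cJun(1-79), 10 uM ATP; anti-phospho-cJun(Ser73) AlphaScreen read at room temperature, pH 7.6 Tris buffer. Compounds pre-incubated 15 min as titrations.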

[11] = target: 3',5'-cyclic-AMP phosphodiesterase 4B (Homo sapiens) (UniProt Q07343); test: qHTS Assay for Inhibitors of PDE-IV (AID 607; active = well fitted activation curve with a large enough effect in the main read-out, with a control signal flat, not every such curve was filed as active; note: % of control where 0% means no effect)
Sequence of 3',5'-cyclic-AMP phosphodiesterase 4B (Homo sapiens) (Q07343 whole entry, looked up): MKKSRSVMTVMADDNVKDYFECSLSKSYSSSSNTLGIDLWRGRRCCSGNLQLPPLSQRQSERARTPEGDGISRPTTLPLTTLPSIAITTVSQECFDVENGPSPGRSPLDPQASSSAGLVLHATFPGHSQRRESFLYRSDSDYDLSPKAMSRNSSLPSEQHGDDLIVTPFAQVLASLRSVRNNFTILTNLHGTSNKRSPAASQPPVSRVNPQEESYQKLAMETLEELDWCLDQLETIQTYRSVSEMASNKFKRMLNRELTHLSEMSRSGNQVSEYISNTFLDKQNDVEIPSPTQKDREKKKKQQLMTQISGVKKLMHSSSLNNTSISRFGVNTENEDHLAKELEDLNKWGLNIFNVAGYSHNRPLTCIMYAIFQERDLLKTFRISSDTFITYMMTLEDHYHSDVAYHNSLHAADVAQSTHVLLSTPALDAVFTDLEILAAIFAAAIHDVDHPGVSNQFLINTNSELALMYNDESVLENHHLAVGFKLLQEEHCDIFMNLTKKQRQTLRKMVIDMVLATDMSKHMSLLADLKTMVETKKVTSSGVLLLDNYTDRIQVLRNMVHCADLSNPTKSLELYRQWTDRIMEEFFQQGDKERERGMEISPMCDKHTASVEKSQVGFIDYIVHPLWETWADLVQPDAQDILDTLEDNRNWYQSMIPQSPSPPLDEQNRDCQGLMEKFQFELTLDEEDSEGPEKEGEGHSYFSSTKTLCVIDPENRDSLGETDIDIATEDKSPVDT
Summary of the method: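 ACTOne HEK293 cells carry a modified cAMP-gated CNG channel and express endogenous PDE4; plated 1000 cells/well, compounds up to 22.9 uM final. Membrane-potential dye fluorescence (ex 535/em 590) was read; parental cells received 10 uM forskolin + 100 uM RO 20-1724.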

[12] = target: ATP-dependent 6-phosphofructokinase (Trypanosoma brucei brucei) (UniProt O15648); test: qHTS Assay to Find Inhibitors of T. brucei phosphofructokinase: hit validation (AID 492961); note: % is set by controls: 0 for no effect and ±100 for the full control effect
Sequence of ATP-dependent 6-phosphofructokinase (Trypanosoma brucei brucei) (O15648 whole entry, looked up): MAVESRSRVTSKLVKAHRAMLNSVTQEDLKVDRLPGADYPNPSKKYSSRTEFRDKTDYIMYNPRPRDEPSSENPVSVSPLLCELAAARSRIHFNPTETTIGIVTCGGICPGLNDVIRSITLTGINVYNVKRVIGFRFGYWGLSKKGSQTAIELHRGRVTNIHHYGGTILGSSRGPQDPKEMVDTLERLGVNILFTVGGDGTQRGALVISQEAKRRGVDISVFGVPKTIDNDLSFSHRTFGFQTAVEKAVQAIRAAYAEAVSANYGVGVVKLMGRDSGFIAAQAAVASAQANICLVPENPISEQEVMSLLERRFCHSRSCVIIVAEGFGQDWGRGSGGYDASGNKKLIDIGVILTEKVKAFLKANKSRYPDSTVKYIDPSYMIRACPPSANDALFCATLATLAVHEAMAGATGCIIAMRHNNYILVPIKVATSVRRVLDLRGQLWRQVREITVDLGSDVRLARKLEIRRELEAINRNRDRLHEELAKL
Summary of the method: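 Luminescence from ADP-Glo reports ADP generated as T. brucei PFK (1.25 nM) phosphorylates 0.5 mM fructose-6-phosphate using 0.1 mM ATP. Reactions ran 45 min at room temperature, pH 8.0.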

[13] = target: Ubiquitin carboxyl-terminal hydrolase 1 (Homo sapiens) (UniProt O94782); test: Inhibitors of USP1/UAF1: Pilot qHTS (AID 504865);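 note: rhodamine fluorescence freed from ubiquitin-rhodamine substrate followed over time; top concentration of the series differs between compounds; % is set by controls: 0 for no effect and ±100 for the full control effect; nearly all actives have a fitted effect of over 35% in size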
Sequence of Ubiquitin carboxyl-terminal hydrolase 1 (Homo sapiens) (O94782 whole entry, looked up): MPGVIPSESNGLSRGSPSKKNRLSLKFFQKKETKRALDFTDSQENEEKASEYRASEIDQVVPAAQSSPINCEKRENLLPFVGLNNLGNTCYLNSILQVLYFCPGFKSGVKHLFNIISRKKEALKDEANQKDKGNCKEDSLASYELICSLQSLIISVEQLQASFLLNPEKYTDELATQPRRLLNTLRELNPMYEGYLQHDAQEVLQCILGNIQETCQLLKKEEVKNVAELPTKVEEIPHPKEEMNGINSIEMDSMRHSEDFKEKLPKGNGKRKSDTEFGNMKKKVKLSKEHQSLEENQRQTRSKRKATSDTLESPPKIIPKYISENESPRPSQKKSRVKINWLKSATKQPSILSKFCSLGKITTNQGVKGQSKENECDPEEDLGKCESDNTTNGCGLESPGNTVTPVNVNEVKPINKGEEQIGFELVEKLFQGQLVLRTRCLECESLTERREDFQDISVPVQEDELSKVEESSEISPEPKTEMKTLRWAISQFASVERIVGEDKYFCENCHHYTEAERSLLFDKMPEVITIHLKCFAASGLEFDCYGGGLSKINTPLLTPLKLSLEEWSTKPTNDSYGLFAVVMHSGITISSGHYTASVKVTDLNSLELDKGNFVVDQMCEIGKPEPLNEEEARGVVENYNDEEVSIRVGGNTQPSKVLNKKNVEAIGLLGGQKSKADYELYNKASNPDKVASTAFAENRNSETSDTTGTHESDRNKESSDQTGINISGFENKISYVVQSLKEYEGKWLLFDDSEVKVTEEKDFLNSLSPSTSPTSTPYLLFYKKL
Summary of the method: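 Kinetic fluorescence assay: 1nM USP1/UAF1, 15 min compound preincubation, then 150nM Ub-Rho; 480/540 nm.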

[14] = target: Luciferin 4-monooxygenase (Photinus pyralis) (UniProt P08659); test: Biochemical firefly luciferase enzyme assay for NPC (AID 624030);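 note: purified P. pyralis luciferase at 10 nM with luciferin and ATP substrate; 0% = DMSO and -100% = full luciferase inhibition by PTC124 control; nearly all actives have a fitted effect of over 70% in size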
Sequence of Luciferin 4-monooxygenase (Photinus pyralis) (P08659 whole entry, looked up): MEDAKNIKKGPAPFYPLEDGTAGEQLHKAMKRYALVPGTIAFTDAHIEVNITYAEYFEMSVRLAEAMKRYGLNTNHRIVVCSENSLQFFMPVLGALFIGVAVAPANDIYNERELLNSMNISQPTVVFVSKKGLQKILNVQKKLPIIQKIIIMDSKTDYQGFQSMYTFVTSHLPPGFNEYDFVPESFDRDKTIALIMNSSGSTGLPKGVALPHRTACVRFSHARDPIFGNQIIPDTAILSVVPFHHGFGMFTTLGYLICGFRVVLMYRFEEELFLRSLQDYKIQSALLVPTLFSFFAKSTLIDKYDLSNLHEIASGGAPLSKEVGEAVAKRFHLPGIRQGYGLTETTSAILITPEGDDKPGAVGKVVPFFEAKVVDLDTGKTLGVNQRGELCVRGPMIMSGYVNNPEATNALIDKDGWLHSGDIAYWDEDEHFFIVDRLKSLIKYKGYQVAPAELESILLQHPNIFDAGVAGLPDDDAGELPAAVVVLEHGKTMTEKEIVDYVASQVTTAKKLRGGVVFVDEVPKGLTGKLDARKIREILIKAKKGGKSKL
Summary of the method: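 Purified P. pyralis luciferase at 10 nM in 50 mM Tris Acetate (final), luminescence read within 5 minutes of enzyme addition to compounds. Activity normalised to PTC124 versus DMSO; concentration-response curves classed by r2, magnitude and activity.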

[15] = S16 Schwann cell viability assay (CellTiter-Glo assay) (AID 624031);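 note: native untransfected S16 rat Schwann cells; cellular ATP luminescence as a viability measure; plate controls were DMSO-treated cells for no effect and cell-free wells for full effect; nearly all actives have a fitted effect of over 70% in size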
Summary of the method: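 Following overnight culture in 10% FBS DMEM, parental S16 rat Schwann cells are dosed for 24 h at 37 °C. Viability is read as CellTiter-Glo luminescence and expressed as % activity relative to DMSO (0%) and no-cell wells.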

[16] = S16 Schwann cell PMP22 intronic element beta-lactamase assay (AID 624044; calls by dose curve;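 note: 0% = DMSO and -100% = potassium clavulanate positive control; nearly all actives have a fitted effect of over 15% in size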)
Summary of the method: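 Rat S16 Schwann cells with beta-Lac driven by a PMP22 intronic element, compound-treated 24 h at 37 °C. LiveBLAzer FRET B/G read: 460 nm normalized to potassium clavulanate vs DMSO; 535 nm FRET as viability; concentration-effect curves classified.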

[17] = qHTS profiling for inhibitors of Plasmodium falciparum proliferation (AID 504749);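 note: 0% = DMSO vehicle and full inhibition = artemisinin control; nearly all actives have a fitted effect of over 60% in size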; conditions: P. falciparum in erythrocytes, SYBR Green DNA, 72 h, at 28.7 µM (top of the series)
Summary of the method: (§1)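 P. falciparum-infected erythrocytes (0.3% parasitemia, 2.5% hematocrit) incubated with compound 72 h at 37 C, 5% CO2. Parasite DNA detected by SYBR Green after lysis, overnight at room temperature; normalised to 0.29 uM artemisinin and DMSO.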

3D7 = test: as above; conditions: P. falciparum in erythrocytes, SYBR Green DNA, 72 h; series mostly up to 28.7 µM
Summary of the method: as §1

7G8 = test: as above; conditions: P. falciparum in erythrocytes, SYBR Green DNA, 72 h; series mostly up to 28.7 µM
Summary of the method: as §1

AA1029 = test: as above; conditions: P. falciparum in erythrocytes, SYBR Green DNA, 72 h; series mostly up to 28.7 µM
Summary of the method: as §1

AS120 = test: as above; conditions: P. falciparum in erythrocytes, SYBR Green DNA, 72 h; series mostly up to 28.7 µM
Summary of the method: as §1

ATS189 = test: as above; conditions: P. falciparum in erythrocytes, SYBR Green DNA, 72 h; series mostly up to 28.7 µM
Summary of the method: as §1

ATS95 = test: as above; conditions: P. falciparum in erythrocytes, SYBR Green DNA, 72 h; series mostly up to 28.7 µM
Summary of the method: as §1

C2A = test: as above; conditions: P. falciparum in erythrocytes, SYBR Green DNA, 72 h; series mostly up to 28.7 µM
Summary of the method: as §1

CP185 = test: as above; conditions: P. falciparum in erythrocytes, SYBR Green DNA, 72 h; series mostly up to 28.7 µM
Summary of the method: as §1

CP191 = test: as above; conditions: P. falciparum in erythrocytes, SYBR Green DNA, 72 h; series mostly up to 28.7 µM
Summary of the method: as §1

CP192 = test: as above; conditions: P. falciparum in erythrocytes, SYBR Green DNA, 72 h; series mostly up to 28.7 µM
Summary of the method: as §1

CP194 = test: as above; conditions: P. falciparum in erythrocytes, SYBR Green DNA, 72 h; series mostly up to 28.7 µM
Summary of the method: as §1

CP201 = test: as above; conditions: P. falciparum in erythrocytes, SYBR Green DNA, 72 h; series mostly up to 28.7 µM
Summary of the method: as §1

CP203 = test: as above; conditions: P. falciparum in erythrocytes, SYBR Green DNA, 72 h; series mostly up to 28.7 µM
Summary of the method: as §1

CP211 = test: as above; conditions: P. falciparum in erythrocytes, SYBR Green DNA, 72 h; series mostly up to 28.7 µM
Summary of the method: as §1

Cc1cc(C)nc(N/N=C/c2ccc([N+](=O)[O-])o2)n1
inactive: outcome [1]

CCN(CC(=O)NC(=O)NCc1ccccc1)Cc1nc2ccccc2c(=O)[nH]1
inactive: outcome [2] | outcome [1]

CC(C)(C)NC[C@@H](O)c1ccc(O)c(CO)n1
inactive: Potency [3] > 11.4 µM | activity change, negative = inhibition [4] -2.07% | activity change, negative = inhibition [5] 10.1% [at 2.29 µM] | activity change, negative = inhibition [6] 10.1% | activity, negative = inhibition [7] 19.4% | Potency [8] > 46 µM | Potency [9] > 9.22 µM | Potency [10] | Potency [11] | outcome [12] | Potency [13] | outcome [14] | Potency [15] | outcome [16] | activity, negative = inhibition ([17]; parasite line A) 8.88% | activity, negative = inhibition ([17]; parasite line B) 0.372% | Potency (3D7) | Potency (7G8) | Potency (AA1029) | Potency (AS120) | Potency (ATS189) | Potency (ATS95) | Potency (C2A) | Potency (CP185) | Potency (CP191) | Potency (CP192) | Potency (CP194) | Potency (CP201) | Potency (CP203) | Potency (CP211)
